# ALDH1A1 inh: blocks purified human ALDH1A1 activity. 220,000 compounds, 7.3% hits. Purified ALDH1A1, NADH fluorescence, propionaldehyde substrate. Potency, µM (top dose mostly 75.3 µM), inactives show at the highest dose activity, negative = inhibition, most hits filed as inhibitors;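 further: potency means the concentration at half of the fitted maximal effect; plate controls were no enzyme wells and a reference inhibitor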
# Target sequence (P00352 whole entry, looked up): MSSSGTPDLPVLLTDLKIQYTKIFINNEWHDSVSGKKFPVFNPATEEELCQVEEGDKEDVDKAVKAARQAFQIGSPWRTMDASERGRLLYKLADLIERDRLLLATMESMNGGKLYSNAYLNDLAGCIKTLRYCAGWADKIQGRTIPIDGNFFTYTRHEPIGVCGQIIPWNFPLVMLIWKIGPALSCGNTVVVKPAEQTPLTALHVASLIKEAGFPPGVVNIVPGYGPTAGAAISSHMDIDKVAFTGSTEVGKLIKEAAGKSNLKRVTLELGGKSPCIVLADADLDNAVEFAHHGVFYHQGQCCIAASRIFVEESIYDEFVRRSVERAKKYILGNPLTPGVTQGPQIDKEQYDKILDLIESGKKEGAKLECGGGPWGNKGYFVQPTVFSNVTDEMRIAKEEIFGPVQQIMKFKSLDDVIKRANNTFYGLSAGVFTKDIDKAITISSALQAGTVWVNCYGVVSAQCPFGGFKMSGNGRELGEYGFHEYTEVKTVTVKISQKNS
# IMPase inh: cell-permeable inhibitors of inositol monophosphatase (IMPase). P97697. CHO-M1 cells, IP1 accumulation, HTRF TR-FRET ratio. inhibition (IP1 accumulation), % at 46.1 µM. 120,000 tested, under 10 active. AID 901; active means well fitted curve in the direction sought with a large enough effect in the signal ratio, not every such curve was filed as active; inconclusive means small, poorly fitted or top-dose-only effect, or a change in a side signal; inactive means no such curve, though single readings can be large or run the other way; the % refers to the signal ratio;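 further: cells stimulated with carbachol in lithium chloride buffer; plate controls were DMSO basal wells for no effect and reference inhibitor wells for full effect; higher means more IMPase inhibition seen as more IP1 and lower FRET ratio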
#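 In this qHTS, compounds (final up to 46 uM) act on CHO-M1 cells that are then activated through the M1 receptor with carbachol, in pH 7.4 buffer containing 50 mM LiCl, for 30 min. IP1 accumulation is quantified by the IP-One immunoassay.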
# HPGD block: inhibitors of human 15-hydroxyprostaglandin dehydrogenase (HPGD); purified HPGD, NADH fluorescence kinetic, PGE2 substrate; Potency, µM, inactives show at the highest dose activity change, negative = inhibition, usual class: inhibitors; 150,000 compounds, 4.3% hits; AID 894; further: potency means the concentration at half of the fitted maximal effect
#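 20 nM HPGD preincubated 15 min at room temperature with compound in 50 mM Tris-HCl pH 8, 0.01% Tween 20. Started with 1 mM NAD+ and 30 uM prostaglandin E2; NADH fluorescence (360/450 nm) read 5 times over 30-s intervals, last minus first.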
# An asterisk follows results filed as active; ? = inconclusive; / = no result shown; ! = repeats disagree; [ ] = another dose, or the depositor's remark. Compounds with a hit are over-represented: about 9% of the library has one in this group of screens. Unless noted, the call rests on the fitted dose curve; in most records, active means well fitted inhibition curve with a large enough effect (not every such curve was filed as active); inconclusive means small, poorly fitted or top-dose-only effect, or another doubt; inactive means no such curve, though single readings can be large or run the other way. Unless noted, on the % scale 0 is the no-effect control and ±100 the full control effect.
SMILES,ALDH1A1 inh,IMPase inh,HPGD block
O=C(O)c1cc(NN=Nc2ccc(Br)cc2)cc([N+](=O)[O-])c1,6.3µM*,/,/
N#CC(C(=O)NC1CCCCC1)=C1CCCCC1,-6%,/,-6%
COc1ccc2c(c1)OC(=O)CC2c1ccc2c(c1)OCO2 (stereo unspecified),?,/,-6%
Cc1nn(Cc2ccccc2Cl)c2sc(C(=O)OC3CCCC3=O)cc12 (stereo unspecified),8.9µM*,-14,-26%
COc1ccc(C2C(C(=O)Nc3ccc(OC)c(OC)c3)c3ccccc3C(=O)N2C)cc1 (stereo unspecified),2%,/,/
COC(CNC(=O)c1cc(Sc2nnc(C)s2)nc2ccccc12)OC,?,1,?
COCCn1c(SCC(=O)c2ccc(Cl)cc2)nnc1C(C)C,9.5µM*,-8,?
CCOc1ccc(C(C)=O)cc1N1C(=O)C2C3C=CC(C3)C2C1=O (stereo unspecified),10%,8,0%
O=c1cc(N2CCCC2)c(-c2ccccc2)n[nH]1,-7%,/,/
CN1C(=O)CC(C(=O)Nc2ccc(C(=O)O)cc2)SC1=Nc1ccc(Cl)cc1 (stereo unspecified),/,-1,/
O=C(NC12CC3CC(CC(C3)C1)C2)c1cc([N+](=O)[O-])ccc1N1CCOCC1,13µM*,/,/
O=C1OC(NCc2cccnc2)(c2ccc(Cl)cc2)c2ccccc21 (stereo unspecified),2%,/,/
CCC1CCc2nc3sc(C(=O)Nc4ccc(F)c(Cl)c4)c(N)c3cc2C1 (stereo unspecified),/,-3,/
O=C(Oc1ccc2c(-c3ccccc3)cc(=O)oc2c1)c1cccs1,11µM*,/,?
COc1ccc(C(=O)NCc2nnc(SCC(=O)Nc3nc4ccccc4s3)o2)cc1OC,3%,/,-8%
O=c1c(O)c(-c2ccc(O)cc2)oc2cc(O)ccc12,?,-22,?
Cc1ccccc1NC(=S)N1CCC(NC(=O)c2ccco2)CC1,0%,/,/
O=C(Nc1nc2c(F)cc(F)cc2s1)C1CC(=O)N(Cc2ccco2)C1 (stereo unspecified),14µM*,/,/
O=C(CSCc1c(F)cccc1Cl)Nc1ccccc1C(=O)N1CCOCC1,-5%,/,/
CC(/C=C1\SC(=S)N(CC(=O)N2CCN(c3ccccc3)CC2)C1=O)=C\c1ccccc1,?,/,-7%
COc1ccc(C(=O)NC(=S)Nc2ccccc2N2CCCCC2)cc1[N+](=O)[O-],?,/,-16%
Cc1nn(-c2ccccc2)c2c1C(=O)N(c1ccccc1)C(=O)C(C)(C)C2,13µM*,2,-21%
CC(C)(C)NC(NC(=O)Cc1ccccc1)C(Cl)(Cl)Cl (stereo unspecified),4%,-4,-13%
CC(C)c1ccccc1NC(=O)COC(=O)c1cc(=O)[nH]c(=O)[nH]1,10%,/,/
COC(=O)c1sc(N2C(=O)c3oc4ccc(C)cc4c(=O)c3C2c2ccc(O)c(OC)c2)nc1C (stereo unspecified),/,-5,/
SMILES,ALDH1A1 inh,IMPase inh,HPGD block
Cc1cc(C(=O)CN(Cc2ccc(F)cc2)S(=O)(=O)c2ccc3c(c2)OCCO3)c(C)n1C,?,2,-12%
S=C(N/N=C/c1ccccc1)N1CCOCC1,?,/,-9%
COc1ccc(OCCC(=O)Nc2cc(C)on2)cc1,22µM*,9,-4%
COCc1cc(Sc2ccc(Br)cc2)nc(-c2ccccc2)n1,-1%,3,-1%
CCOC(=O)c1ccc(NC(=S)NN2CCN(C)CC2)cc1,2%,/,/
N#Cc1ccc(C(=O)Nc2cccc(NC(=O)c3ccco3)c2)c(F)c1,0%,/,/
CC(C)NC(=O)N1CCCC2(CCN(S(=O)(=O)c3ccccc3)CC2)C1,-4%,/,0%
CCOc1ccc(NC(=S)Nc2cc(C)[nH]n2)cc1,14µM*,/,/
COc1ccc(C(=O)NN/C(C)=C/C(=O)C(F)(F)C(F)(F)C(F)(F)F)cc1,-3%,/,-14%
COCCNC(=S)NN(c1ccccc1)c1ccccc1,32µM*,/,/
COc1ccc(CNC(=O)CN2C(=O)NC3(CCCCCC3)C2=O)cc1OC,-6%,/,/
Cc1ccc([N+](=O)[O-])cc1S(=O)(=O)N1CCCC1,-9%,5,/
NS(=O)(=O)c1cc(C(=O)OCC(=O)Nc2ccc(N3CCCCC3)cc2)ccc1Cl,-7%,/,/
Cc1ccccc1C1c2[nH]c3ccccc3c2CCN1C(=O)c1ccc(=O)n(C)n1 (stereo unspecified),32µM*,/,/
Cc1ccccc1Nc1nc(N)nc(CSCc2c(C)noc2C)n1,14µM*,10,-17%
CCCCC(CC)COC(=O)C(C#N)=C(c1ccccc1)c1ccccc1 (stereo unspecified),-13%,/,-6%
CC(C)NC(=O)CSc1nc2ccccc2n1CC(=O)N(C(C)C)C(C)C,6%,/,/
Cc1cc(C(=O)COC(=O)c2ccc3c(c2)OCO3)c(C)n1CC1CCCO1 (stereo unspecified),8%,/,/
CC(C)c1cccc(C(C)C)c1NC(=S)Nc1cccc(Cl)c1,-2%,/,/
COc1ccccc1NC(=O)N1c2ccccc2Sc2ccccc21,/,17,/
COc1ccc(C)cc1N(CC(=O)N/N=C/c1ccccc1C(=O)O)S(=O)(=O)c1ccccc1,18%,/,/
Cc1cc(NS(=O)(=O)c2ccccc2)cc(Cl)c1O,7.1µM*,4,-26%
O=C(CCc1nnc(CCCCc2ccccc2)o1)NCCN1CCCCC1=O,-3%,/,/
CC(Oc1ccccc1Cl)C(=O)N1CCOCC1 (stereo unspecified),?,/,28µM*
COC(=O)c1cn(C(=O)/C=C/c2ccc(OC)c(OC)c2)c2ccccc12,108%,/,/
SMILES,ALDH1A1 inh,IMPase inh,HPGD block
CCC1CCCCN1C(=O)Cn1c(=O)oc2ccccc21 (stereo unspecified),5%,2,-11%
O=C(COC(=O)c1ccc2ccccc2c1)NCCCc1ccccc1,9%,-12,-3%
CC(C)NC(=O)CSCc1ccccc1Cl,-4%,0[1.84 µM],-16%
CCC[C@@H]1C[C@@H](C(=O)N[C@@H]([C@H]2O[C@H](SC)[C@H](O)[C@@H](O)[C@H]2O)[C@@H](C)O)N(C)C1,6%,/,-6%
Cc1c(-n2cc(C(=O)c3cc(F)ccc3O)cc(C#N)c2=O)c(=O)n(-c2ccccc2)n1C,-4%,/,/
O=C(Nc1cc(Cl)c(O)c(Cl)c1)C1CCCO1 (stereo unspecified),?,14,25µM*
Cc1ccc2[nH]c3c(c2c1)CN(C(=O)CN1c2ccc(F)cc2CCC1C)CC3 (stereo unspecified),?,12,?
COc1ccc2c(c1)Cc1sc(NC(=O)c3cccs3)nc1-2,2.5µM*,-5,-24%
O=C1C2C3C=CC(C2C(=O)N1C1CCCCC1)C1C(=O)N(C2CCCCC2)C(=O)C31 (stereo unspecified),2.8µM*,-3,-1%
NC(C(=O)NC1C(=O)N2C(C(=O)O)=C(Cl)CSC12)c1ccccc1 (stereo unspecified),16µM*,/,?
O=C(NC1CCCCC1)C1CCCN(c2nnnn2-c2ccccc2)C1 (stereo unspecified),10µM*,11,-23%
C=CCN1c2ccccc2[C@]23C[C@@H](C(=O)OC)N(S(=O)(=O)c4ccc(Br)cc4)C2=NC(C(=O)OC)=C(C(=O)OC)[C@H]13,16%[13.5 µM],/,-6%
COc1ccccc1OCCNC(=O)c1cccs1,14%,0,16µM*
CC(C)NC(=O)c1ccc(C2SCC(=O)N2Cc2ccccc2)cc1 (stereo unspecified),-4%,6,3.2µM*
CC(C)C[C@@H](CC(=O)N[C@@H](CCC(=O)O)CC(=O)O)NC(=O)[C@@H]1CCCC[C@H]1NC(=O)C[C@H](CCCN)NC(=O)C[C@H](Cc1ccccc1)NC(=O)[C@@H]1CCCC[C@H]1N,5%,/,-8%

# Screening results (PubChem)
